Screening results as filed in PubChem.
ERK EGF block – blocks ERK signaling stimulated by EGF; HEK293-V1b, EGF-stimulated phospho-ERK AlphaScreen; Potency, µM (titrated, usually from 11.5 µM), hits mostly inhibitors; 130,000 compounds, 0.41% hits; AID 1454; active means well fitted inhibition curve with a large enough effect; further: nearly all actives have a fitted effect of over 55% in size
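Stably V1b-transfected HEK293 cells; 30 min compound, then EGF 25 nM final for 5 min at 37C; 10 min lysis; phospho-ERK by AlphaScreen after 5 hr beads at room temperature.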
Large screens that a line does not name were inactive. Many of the other results were omitted from the sample, so hits are more common in it than they were.

CCCCCCCCCCCCCCC[C@@H](O)[C@H](CO)NC(=O)CCCCCCC	none
Cc1cnc(CNc2nc(-c3ccc(C(=O)N(C)C)cc3)nc3ccccc23)cn1	none
CCCCCCCCCCCCCCCCCCOC[C@@H](O)COP(=O)([O-])OCC[N+](C)(C)C	none
COc1ccc(NC2=C(c3ccc(OC)cc3)C(=O)c3ccccc32)cc1	none
Cc1ccc(O)c(C(=O)c2cc(C#N)c3nc4ccccc4n3c2)c1	ERK EGF block 31.6µM
Cc1cc(/C=C2/C(=O)N(C)C(=S)N2C)ccc1N1CCCC1	ERK EGF block 25µM
C=C1C[C@]23C[C@@]1(O)CC[C@H]2[C@@]12C=C[C@H](O)C(C)(C(=O)O1)[C@H]2[C@@H]3CC(=O)O	none
COc1ccc(NC(=O)c2ccccc2[N+](=O)[O-])cc1	none
CCCC[C@H]1C[C@@H]1[C@@H]1N(C(C)=O)[C@H](c2cccc(OC)c2)CC12CC2	none
Cc1nc2ccc(S(=O)(=O)Nc3cccc(-c4nc5cccnc5s4)c3)cc2s1	ERK EGF block 25µM
COC(=O)N[C@@H](CCc1ccccc1)/C(C(=O)OC)=C(\C)NCc1ccccc1	none
CS(=O)(=O)CCCCN=C=S	none
CC(N)=O	none
Cc1ccc(NP(=O)(Nc2ccc(C)cc2)Nc2ccc(C)cc2)cc1	none
O=C(Nc1nc2c(s1)CCCC2)c1ccc(S(=O)(=O)N2CCCc3ccccc32)cc1	none
CC(C)(C)c1ccc(C(=O)NC(=S)Nc2nc3c(s2)CCCC3)cc1	none
COc1ccc(NC(=O)N2CCCC3(CCNCC3)C2)cc1	none
O=C(O)c1ccc(Sc2nnc3ccccn23)c([N+](=O)[O-])c1	none
CC(C)CCCC(C)C1CCC2C3CC=C4CC(=O)CC[C@@]4(C)C3CC[C@@]12C (stereo not given in full)	none
Cc1ccc(NC(=O)CCc2nc3ccccc3s2)c(O)c1	none
Cc1ccc(C(=O)N/N=C\c2ccc(-c3ccc(Cl)c(Cl)c3)o2)cn1	ERK EGF block 17.8µM
COc1cccc(N2CCN(c3ncnc4c3[nH]c3ccccc34)CC2C)c1 (stereo not given)	ERK EGF block 14µM
CCC(C)(C)c1ccc(OCCCC[n+]2cccc(C)c2C)c(C(C)(C)CC)c1	ERK EGF block 32µM
COc1ccc(C2OCC3(COC(C)=O)C(C)C=C(C)C2C3C)cc1 (stereo not given)	none
COc1c2ccccc2nc2occc12	none
CCc1cccc2c3c([nH]c12)[C@@](CC)(CC(=O)O)OCC3	none
CC(=O)N(C1=C(Cl)C(=O)c2ccccc2C1=O)C1CCCCC1	ERK EGF block 25.1µM
CC1=NN(c2ccccc2)C(=O)/C1=C/N(C)C	none
O=C(O)c1ccc(NC2=Nc3cccc4cccc2c34)cc1	none
CC1CCCN(CCCOc2ccccc2-c2ccccc2)C1 (stereo not given)	none
CC1CC[C@@]2(C(=O)O)CC[C@]3(C)C(=CCC4[C@@]5(C)CCC(O)C(C)(C)C5CC[C@@]43C)C2C1C (stereo not given in full)	none
COc1cccc([C@@H]2Oc3ccc(Br)cc3C[C@H]2OC(=O)Nc2ccc(OC(F)F)cc2)c1	none
CCCOc1ncnc2c1[nH]c1ccc(OC)cc12	none
N#Cc1cccc(NC(=O)N2CC[C@@]3(CCCN(C(=O)c4cccc(F)c4)C3)C2)c1	none
CCOC1=NN(c2ccccc2)C(=O)/C1=C\N(C)C	none
Cc1nnc(SCC(=O)N/N=C/c2ccc(-c3ccc(C)c(Cl)c3)o2)s1	none
CO/N=C/C=C1/N(C)c2ccccc2C1(C)C	none
CCCCCCCC/C=C\C/C=C\C=C\C(O)CCCC(=O)O (stereo not given)	none
C/C(N)=C(/C#N)C(=O)COC(=O)c1cccc(O)c1	ERK EGF block 28µM
Cn1cc(C=O)c2ccccc21	none
CCOc1ccc(Nc2c3ccccc3nc3ccccc23)cc1	none
COC(=O)[C@@]1(Cc2ccc(F)cc2)[C@H]2c3cc(C(=O)N(C)C)n(Cc4ccccc4)c3C[C@H]2CN1C(=O)c1ccccc1	none
CCOC(=O)C1(CC2CC2)CCN(S(=O)(=O)C[C@]23CC[C@H](CC2=O)C3(C)C)CC1	none
Cc1onc(-c2ccccc2)c1C(=O)N/N=C/c1cccc(O)c1	none
NNC(=O)c1ccc(COc2cccc3cccnc23)cc1	none
CN1/C(=C\C=N\O)C(C)(C)c2ccccc21	none
CCOC(=O)CC1=NN(c2ccccc2)C(=O)/C1=C\c1ccc(N(C)C)cc1	ERK EGF block 25.1µM
CCN(CC)S(=O)(=O)c1cccc(NC(=O)c2cncc(Br)c2)c1	none
COc1ccc(-c2nc(-c3ccccc3)oc2NC(C)C)cc1	none
COc1ccc(C)cc1N1C(=N)/C(=C2/Nc3ccccc3S2)C(c2ccccc2)C1=O (stereo not given)	ERK EGF block 20µM
Cc1ccc(C(=O)N/N=C/c2ccc(-c3ccccc3[N+](=O)[O-])o2)cn1	none
Cc1cccc(N)c1-c1c(C)cccc1N	none
O=C(Nc1ccc(OC(F)(F)F)cc1)N1CCN(c2ccnc3cc(Cl)ccc23)CC1	none
C/C(N)=C(/C#N)C(=O)COC(=O)c1cc2c(s1)CCCC2	none
O=C(Nc1ccc(Oc2ccc(C(=O)O)c(C(=O)O)c2)cc1)c1cccs1	none
C=CC[C@](C)(O)c1ccccc1	none
COc1ccc(C(=O)C[n+]2cccc(C)c2C)cc1[N+](=O)[O-]	none
CCCCC1=CC2=C(OC(C)=O)C(=O)C(C)(OC(=O)C3CCCC3)C(=O)C2=CO1 (stereo not given)	none
COc1ccc2nc(Cl)c(/C=N/Nc3ccccn3)cc2c1	none
O=C(O)CSc1nnc(Cc2cccc3ccccc23)n1-c1cc(C(F)(F)F)cc(C(F)(F)F)c1	none
Cc1csc2c(N3CCN(C(=O)NC(C)(C)C)CC3)ncnc12	none
Cc1ccc(O)c(C(=O)c2cc(C#N)c(=O)n(C(C)c3ccccc3)c2)c1 (stereo not given)	none
Cc1ccc(NC(=O)COC(=O)CSC(=S)N2CCOCC2)cc1	none
C=C1C(=O)C=C2CN(C(=O)c3ccccc3)[C@@](Cc3ccc(F)cc3)(C(=O)OC)[C@@H]12	ERK EGF block 22µM
CCCCCCCCCCCCCCCC(=O)NCC(COP(=O)([O-])OCC[N+](C)(C)C)OCC (stereo not given)	ERK EGF block 25µM
CC(=O)Nc1ccc(NC(=O)c2cccc3c2-c2ccccc2C3=O)cc1	none
CN(C)S(=O)(=O)c1cccc(NC(=O)c2cncc(Br)c2)c1	none
C[N+]1(C)CC[C@@H](OC(=O)[C@@](O)(c2ccccc2)C2CCCC2)C1	none
COc1ccc(-n2c(=O)c(C)nc3cnc(Nc4ccccc4)nc32)cc1	none
O=C(N/N=C/c1cccnc1)c1ccccc1OCc1cccc(Br)c1	none
